Structures are written as SMILES. Where “and” joins values, the source holds several entries; their conditions need not be identical. Equal entries are not always repeated.

For this test, the system named is HT29 sg-Ctrl (RNF43 wildtype). As to the kind of experiment: cell viability activity relative to DMSO (negative = inhibition); higher = more viable cells (less growth inhibition). The conditions noted are these: 5 µM; 96 h. Here is the method:
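Broad Repurposing Library primary screen at a single dose of 5 uM. HT29 sg-Ctrl and HT29 RNF43 G659fs CRISPR-edited isogenic cells were seeded at 2500 cells/well in 384-well plates in duplicate and treated for 96 h. Viability was read by CellTiter-Glo and reported as % activity relative to DMSO, with MG132 as the positive control (negative = growth inhibition).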
`Oc1cc(Cl)ccc1Oc1ccc(Cl)cc1Cl`: the cell viability activity is -92.8%.

Consider `CCCCCCCCCCCCCCCC[n+]1ccccc1`, for which the cell viability activity was -79.9%.

As to `Cc1sc2c(c1C)C(c1ccc(Cl)cc1)=N[C@@H](CC(=O)OC(C)(C)C)c1nnc(C)n1-2`, the cell viability activity was -61.7%.

With `O=C(C[C@H]1NCCC[C@@H]1O)Cn1cnc2cc(Br)c(Cl)cc2c1=O`, the cell viability activity was -86.5%.

On to `Fc1cc(F)c2c(c1)[C@H]1C=CC[C@H]1C(c1cccnc1)N2` (some centres undefined), for which the cell viability activity was -92.9% and -73.9%.

On to `O=Cc1cn(Cc2ccc(Cl)cc2)c2ccccc12`, for which the cell viability activity was -88.6%.

As for `COc1ccc(C[C@H]2NC[C@H](O)[C@H]2OC(C)=O)cc1`, the cell viability activity is -95.3%.

As to `C[C@@H]1CC[C@@]2(OC1)O[C@H]1C[C@H]3[C@@H]4CC=C5C[C@@H](O[C@@H]6O[C@H](CO)[C@@H](O[C@@H]7O[C@@H](C)[C@H](O)[C@@H](O)[C@H]7O)[C@H](O)[C@H]6O[C@@H]6O[C@@H](C)[C@H](O)[C@@H](O)[C@H]6O)CC[C@]5(C)[C@H]4CC[C@]3(C)[C@H]1[C@@H]2C`, the cell viability activity was -63.5%.

Consider `C[C@]12CC[C@H]3[C@@H](CC[C@]4(O)C[C@@H](O)CC[C@]34C=O)[C@@]1(O)CC[C@@H]2C1=CC(=O)OC1`, for which the cell viability activity is -75.5%.

On to `C=C(C)[C@H]1Cc2c(ccc3c2O[C@@H]2COc4cc(OC)c(OC)cc4[C@@H]2C3=O)O1`, for which the cell viability activity is -75.8%.

On to `C[C@]12O[C@H](C[C@]1(O)CO)n1c3ccccc3c3c4c(c5c6ccccc6n2c5c31)CNC4=O`, for which the cell viability activity was -84.6%.

As for `N#CC(C#N)=NNc1cccc(Cl)c1`, the cell viability activity was -68.2%.

In the case of `CC(=O)O[C@H]1C[C@H](O[C@H]2[C@@H](O)C[C@H](O[C@H]3[C@@H](O)C[C@H](O[C@H]4CC[C@@]5(C)[C@H](CC[C@@H]6[C@@H]5C[C@@H](O)[C@]5(C)[C@@H](C7=CC(=O)OC7)CC[C@]65O)C4)O[C@@H]3C)O[C@@H]2C)O[C@H](C)[C@H]1O[C@@H]1O[C@H](CO)[C@@H](O)[C@H](O)[C@H]1O`, the cell viability activity was -89.1%.

On to `O=C1/C(=C/c2ccccc2)C[C@@]2(O)C3Cc4ccc(O)c5c4[C@@]2(CCN3CC2CC2)[C@H]1O5`, for which the cell viability activity is -66%.

(Values after the supplement of paper PMC9177965.)
